Data as given in PubChem BioAssay AID1159580 (chemical genetic matrix, 2015).
Screen size: about 5,500 compounds; about 2,000 (36%) were called active. Roughly 18% stayed inconclusive and do not appear here. Rule as the data show it: active = normalized growth mostly below about 0.91 (no sharp cut-off); inconclusive = no clear call, values can overlap the other calls; inactive = mostly above about 0.92. The list shows a part of the results.

Assay: chemical genetic growth profiling, strain panel (AID 1159580);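 also: tested at 20 µM; growth read once vehicle control cultures reached saturation at 30 °C; 1 = growth at the plate median or of vehicle wells; lower values mean less growth of the strain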
Conditions: growth OD

Measured: normalized growth

O=c1c(O)cc([C@H]2Oc3cc(O)cc(O)c3C[C@H]2O)cc2c([C@H]3Oc4cc(O)cc(O)c4C[C@H]3O)cc(O)c(O)c12
inactive: S. cerevisiae deletion strains, locus YJR066W, strain TOR1, stronger effect = lower value 0.921 | S. cerevisiae deletion strains, locus YKL009W, strain mrt4, stronger effect = lower value 1.09 | S. cerevisiae deletion strains, locus YKL068W, stronger effect = lower value 1.01 | S. cerevisiae deletion strains, locus YKL160W, strain elf1, stronger effect = lower value 1.01 | S. cerevisiae deletion strains, locus YKL190W, strain CNB1, stronger effect = lower value 1.02 | S. cerevisiae deletion strains, locus YKR001C, strain vps1, stronger effect = lower value 1.02 | S. cerevisiae deletion strains, locus YKR026C, strain gcn3, stronger effect = lower value 0.987 | S. cerevisiae deletion strains, locus YKR091W, strain srl3, stronger effect = lower value 1.03 | S. cerevisiae deletion strains, locus YLL001W, strain dnm1, stronger effect = lower value 1.03 | S. cerevisiae deletion strains, locus YLL026W, stronger effect = lower value 1.04 | S. cerevisiae deletion strains, locus YLL041C, strain sdh2, stronger effect = lower value 1.03 | S. cerevisiae deletion strains, locus YLR027C, strain aat2, stronger effect = lower value 1.02 | S. cerevisiae deletion strains, locus YLR039C, strain RIC1, stronger effect = lower value 1.15 | S. cerevisiae deletion strains, locus YLR058C, strain SHM2, stronger effect = lower value 1 | S. cerevisiae deletion strains, locus YLR102C, strain apc9, stronger effect = lower value 1.02 | S. cerevisiae deletion strains, locus YLR113W, strain HOG1, stronger effect = lower value 1.03 | S. cerevisiae deletion strains, locus YLR221C, strain rsa3, stronger effect = lower value 1.03 | S. cerevisiae deletion strains, locus YLR258W, strain gsy2, stronger effect = lower value 1.02 | S. cerevisiae deletion strains, locus YLR262C, strain YPT6 (second series), stronger effect = lower value 1.06 | S. cerevisiae deletion strains, locus YLR262C, strain YPT6, stronger effect = lower value 1.19 | S. cerevisiae deletion strains, locus YLR268W, strain sec22, stronger effect = lower value 1.03 | S. cerevisiae deletion strains, locus YLR320W, strain mms22, stronger effect = lower value 1.07 | S. cerevisiae deletion strains, locus YLR342W, strain FKS1 (second series), stronger effect = lower value 1.01 | S. cerevisiae deletion strains, locus YLR342W, strain FKS1, stronger effect = lower value 1.01 | S. cerevisiae deletion strains, locus YLR357W, strain rsc2, stronger effect = lower value 0.989 | S. cerevisiae deletion strains, locus YLR370C, strain arc18, stronger effect = lower value 1.01 | S. cerevisiae deletion strains, locus YLR371W, strain rom2, stronger effect = lower value 0.977 | S. cerevisiae deletion strains, locus YLR384C, strain iki3, stronger effect = lower value 1.03 | S. cerevisiae deletion strains, locus YLR418C, strain cdc73, stronger effect = lower value 1.03 | S. cerevisiae deletion strains, locus YML016C, strain PPZ1, stronger effect = lower value 1 | S. cerevisiae deletion strains, locus YML032C, strain rad52, stronger effect = lower value 1.02 | S. cerevisiae deletion strains, locus YML120C, strain ndi1, stronger effect = lower value 1.03 | S. cerevisiae deletion strains, locus YML124C, strain tub3, stronger effect = lower value 1.02 | S. cerevisiae deletion strains, locus YMR058W, strain fet3, stronger effect = lower value 0.955 | S. cerevisiae deletion strains, locus YMR078C, strain ctf18, stronger effect = lower value 1.02 | S. cerevisiae deletion strains, locus YMR125W, strain sto1, stronger effect = lower value 1.03 | S. cerevisiae deletion strains, locus YMR129W, stronger effect = lower value 1.04 | S. cerevisiae deletion strains, locus YMR205C, strain PFK2, stronger effect = lower value 1.09 | S. cerevisiae deletion strains, locus YMR223W, strain ubp8, stronger effect = lower value 1 | S. cerevisiae deletion strains, locus YMR231W, strain pep5, stronger effect = lower value 1.02 | S. cerevisiae deletion strains, locus YMR263W, strain SAP30, stronger effect = lower value 1.03 | S. cerevisiae deletion strains, locus YMR307W, strain GAS1, stronger effect = lower value 0.915 | S. cerevisiae deletion strains, locus YNL067W, strain RPL9B, stronger effect = lower value 1.02 | S. cerevisiae deletion strains, locus YNL071W, strain lat1, stronger effect = lower value 1.05 | S. cerevisiae deletion strains, locus YNL183C, strain NPR1, stronger effect = lower value 0.95 | S. cerevisiae deletion strains, locus YNL209W, strain ssb2, stronger effect = lower value 0.996 | S. cerevisiae deletion strains, locus YNL233W, strain BNI4, stronger effect = lower value 1.04 | S. cerevisiae deletion strains, locus YNL248C, strain rpa49, stronger effect = lower value 0.999 | S. cerevisiae deletion strains, locus YNL250W, strain rad50, stronger effect = lower value 1.05 | S. cerevisiae deletion strains, locus YNL271C, strain bni1, stronger effect = lower value 1 | S. cerevisiae deletion strains, locus YNL298W, strain CLA4, stronger effect = lower value 1.02 | S. cerevisiae deletion strains, locus YNL307C, strain MCK1, stronger effect = lower value 1.02 | S. cerevisiae deletion strains, locus YNL322C, strain KRE1 (second series), stronger effect = lower value 1.07 | S. cerevisiae deletion strains, locus YNL322C, strain KRE1, stronger effect = lower value 1.01 | S. cerevisiae deletion strains, locus YNR049C, strain mso1, stronger effect = lower value 1.04 | S. cerevisiae deletion strains, locus YNR052C, strain pop2, stronger effect = lower value 0.963 | S. cerevisiae deletion strains, locus YOL006C, strain TOP1, stronger effect = lower value 1.03 | S. cerevisiae deletion strains, locus YOL012C, strain htz1 1.21 | S. cerevisiae deletion strains, locus YOL147C, strain pex11, stronger effect = lower value 1.01 | S. cerevisiae deletion strains, locus YOR001W, strain rrp6, stronger effect = lower value 1.03 | S. cerevisiae deletion strains, locus YOR061W, strain CKA2, stronger effect = lower value 1.02 | S. cerevisiae deletion strains, locus YOR069W, strain VPS5, stronger effect = lower value 1 | S. cerevisiae deletion strains, locus YOR070C, strain gyp1, stronger effect = lower value 1.01 | S. cerevisiae deletion strains, locus YOR080W, strain dia2, stronger effect = lower value 1.06 | S. cerevisiae deletion strains, locus YOR083W, strain WHI5, stronger effect = lower value 1.01 | S. cerevisiae deletion strains, locus YOR106W, strain vam3, stronger effect = lower value 1.04 | S. cerevisiae deletion strains, locus YOR136W, strain idh2, stronger effect = lower value 1.02 | S. cerevisiae deletion strains, locus YOR144C, strain elg1, stronger effect = lower value 1.02 | S. cerevisiae deletion strains, locus YOR184W, strain ser1, stronger effect = lower value 1.06 | S. cerevisiae deletion strains, locus YOR231W, strain MKK1, stronger effect = lower value 1.01 | S. cerevisiae deletion strains, locus YOR265W, strain rbl2, stronger effect = lower value 1.03 | S. cerevisiae deletion strains, locus YOR270C, strain vph1, stronger effect = lower value 1.14 | S. cerevisiae deletion strains, locus YOR290C, strain snf2, stronger effect = lower value 1.01 | S. cerevisiae deletion strains, locus YOR316C, strain cot1, stronger effect = lower value 1.01 | S. cerevisiae deletion strains, locus YPL051W, strain arl3, stronger effect = lower value 1.02 | S. cerevisiae deletion strains, locus YPL078C, strain atp4, stronger effect = lower value 1.01 | S. cerevisiae deletion strains, locus YPL106C, strain sse1, stronger effect = lower value 1 | S. cerevisiae deletion strains, locus YPL240C, strain hsp82, stronger effect = lower value 1.04 | S. cerevisiae deletion strains, locus YPL256C, strain CLN2, stronger effect = lower value 0.992 | S. cerevisiae deletion strains, locus YPR119W, strain clb2, stronger effect = lower value 1.03 | S. cerevisiae deletion strains, locus YPR141C, strain kar3, stronger effect = lower value 0.993 | S. cerevisiae deletion strains, locus YPR163C, strain tif3, stronger effect = lower value 1.01 | S. cerevisiae deletion strains, locus YPR167C, strain met16, stronger effect = lower value 1.02 | S. cerevisiae deletion strains, strain wtn01, stronger effect = lower value 1.03 | S. cerevisiae strains, strain wild type, stronger effect = lower value 0.998
